Measured values from PubChem BioAssay (Tox21).
Calls of active or inactive are those of the source. Calls come from the whole dose curve; as a rule, active = well fitted curve in the direction sought with a large enough effect in the repeat runs; inconclusive = weak or mixed curves; inactive = flat fitted curve, though single readings scatter.

Experiment: qHTS assay to test for compound auto fluorescence at 590 nm (red) in HepG2 cells (AID 720674)
Settings: HepG2 autofluorescence, red 540/590 nm, 1 h; series mostly up to 91.3 µM
Text: U.S. Tox21 Program National Center for Advancing Translational Sciences [NCATS] NIH Chemical Genomics Center [NCGC] U.S. Environmental Protection Agency [EPA] National Institutes of Environmental Health Sciences [NIEHS] National Toxicology Program [NTP] U.S. Food and Drug Administration [FDA] Tox21 Assay Overview: Compound auto fluorescence often interferes with screening of the compound library against various biological targets and signaling pathways. Some of these compounds may have fluorophoric properties. Such properties may interfere with the assay outputs resulting in false positives and/or negatives. To decrease such complications and ensure the compound activities are relevant in terms of biological response, the Tox21 10K compound library was screened for auto fluorescence. From the fluorophores used as reporter signals in our screening assays, the auto fluorescence equivalencies of compounds against three fluorophores have been evaluated: Triamterene, Fluorescein and Rose Bengal sodium for blue, green and red fluorescence, respectively. The fluorescence intensities were measured using Excitation/Emission wavelengths at 405/460nm, 485/535nm and 540/590nm for blue, green and red labels, respectively. This assay includes the red fluorescence data.
Tox21 Assay Protocol Summary: 2,000 HepG2 cells in 5 uL of culture medium (MEM containing 10% FBS) per well were dispensed into black wall/clear bottom 1536-well plates using a Multidrop Combi Dispenser (ThermoFisher Scientific, Waltham, MA). The assay plates were incubated overnight at 37 C to allow cell attachment to the well bottom, followed by the transfer of 23 nL compound or DMSO vehicle by a pintool work station (Kalypsys , San Diego, CA). After the assay plates were incubated for 1 hr at 37 C and 5% CO2, fluorescence intensities in the assay plates were measured by an Envision (PerkinElmer, Shelton, CT) plate reader using three labels for measuring blue, green and red fluorescence at […] 460, 535 and 590 nm respectively.

With `COP(=O)(OC)OC` as the compound, how does the outcome read?
The outcome was “inactive”.

Which outcome does the source give for `Clc1nc(Cl)nc(Cl)n1` here?
The outcome was “inactive”.

Which outcome does the source give for `CN(C)c1ccc(C(=O)c2ccc(N(C)C)cc2)cc1` here?
The outcome was “inactive”.

With `C=CCN(CC=C)C(=O)C(Cl)Cl` as the compound, how does the outcome read?
The outcome was “inactive”.

Which outcome does the source give for `O=[N+]([O-])c1cccc2ccccc12` here?
The outcome was “inactive”.

For `C#C[C@]1(O)CC[C@H]2[C@@H]3CCC4=CC(=O)CC[C@]4(C)[C@H]3CC[C@@]21C`, which outcome is on record?
Its outcome is “inactive”.

With `CC(C)=CC1C(C(=O)OCc2coc(Cc3ccccc3)c2)C1(C)C` (stereo not given) as the compound, how does the outcome read?
The outcome was “inactive”.

With `Nc1ccncc1` as the compound, how does the outcome read?
Its outcome is “inactive”.

Which outcome does the source give for `O=C1C=CC(=O)C=C1` here?
The outcome was “inactive”.

For `CCC(C)(C)c1ccc(O)cc1`, which outcome is on record?
Its outcome is “inactive”.

For `Nc1c(Cl)cc([N+](=O)[O-])cc1Cl`, which outcome is on record?
The outcome was “inactive”.

Which outcome does the source give for `CN(C)C(=O)Nc1ccc(Cl)cc1` here?
Its outcome is “inactive”.

With `CCCCNC(=O)n1c(NC(=O)OC)nc2ccccc21` as the compound, how does the outcome read?
The outcome was “inactive”.

For `CCCCC(CC)COC(=O)c1ccc(C(=O)OCC(CC)CCCC)c(C(=O)OCC(CC)CCCC)c1` (stereo not given), which outcome is on record?
Its outcome is “inactive”.

For `CNC(=O)Oc1cccc2c1OC(C)(C)O2`, which outcome is on record?
Its outcome is “inactive”.

Which outcome does the source give for `Brc1ccc(Oc2cc(Br)c(Br)cc2Br)c(Br)c1` here?
The outcome was “inactive”.

For `O=C(O)CC[N+](=O)[O-]`, which outcome is on record?
Its outcome is “inactive”.

With `CCCCOCCOP(=O)(OCCOCCCC)OCCOCCCC` as the compound, how does the outcome read?
The outcome was “inactive”.

Which outcome does the source give for `CC(C)(OOC(C)(C)c1ccccc1)c1ccccc1` here?
The outcome was “inactive”.

Which outcome does the source give for `C=CCc1ccc2c(c1)OCO2` here?
Its outcome is “inactive”.

Which outcome does the source give for `Oc1ccc(-c2ccccc2)cc1` here?
The outcome was “inactive”.

With `CCC(CC)Nc1c([N+](=O)[O-])cc(C)c(C)c1[N+](=O)[O-]` as the compound, how does the outcome read?
Its outcome is “inactive”.

With `Cc1ccc2c(c1N)C(=O)c1ccccc1C2=O` as the compound, how does the outcome read?
The outcome was “inactive”.

For `CCCCC(CC)COC(=O)Cl` (stereo not given), which outcome is on record?
Its outcome is “inactive”.

Which outcome does the source give for `Nn1cnnc1` here?
The outcome was “inactive”.

Which outcome does the source give for `O=Cc1ccco1` here?
Its outcome is “inactive”.

Which outcome does the source give for `O=[N+]([O-])c1c(Cl)c(Cl)c(Cl)c(Cl)c1Cl` here?
The outcome was “inactive”.

Which outcome does the source give for `Cc1ccc(OP(=O)(Oc2ccc(C)cc2)Oc2ccc(C)cc2)cc1` here?
The outcome was “inactive”.

Which outcome does the source give for `O=C(CCl)c1ccccc1` here?
Its outcome is “inactive”.

For `O=P(Oc1ccccc1)(Oc1ccccc1)Oc1ccccc1`, which outcome is on record?
Its outcome is “inactive”.

With `Nc1ccc(Cl)cc1N` as the compound, how does the outcome read?
The outcome was “inactive”.

With `c1ccc(-c2cccc(-c3ccccc3)c2)cc1` as the compound, how does the outcome read?
Its outcome is “inactive”.

For `C[C@]12CCC(=O)C(O)=C1CC[C@@H]1[C@@H]2CC[C@]2(C)C(=O)CC[C@@H]12`, which outcome is on record?
Its outcome is “inactive”.

With `O=S(=O)(Oc1ccc(Cl)cc1)c1ccc(Cl)cc1` as the compound, how does the outcome read?
Its outcome is “inactive”.

For `C=CCc1ccc(OC)cc1`, which outcome is on record?
Its outcome is “inactive”.

Which outcome does the source give for `CCC(C)(c1ccc(O)cc1)c1ccc(O)cc1` here?
The outcome was “inactive”.

With `CCCCCCOC(=O)c1ccccc1C(=O)OCCCCCC` as the compound, how does the outcome read?
The outcome was “inactive”.

With `O=P(O)(O)CCCl` as the compound, how does the outcome read?
Its outcome is “inactive”.

For `CCCCCCCCOC(=O)c1ccccc1C(=O)OCCCCCCCC`, which outcome is on record?
Its outcome is “inactive”.

Which outcome does the source give for `Cc1cc(Cl)ccc1OCCCC(=O)O` here?
The outcome was “inactive”.
